Source: PubChem BioAssay
An excerpt weighted towards active compounds, which were near 19% of everything screened.
IL-1B inflam inh: inflammasome signaling inhibition, IL-1 beta readout. activity change, % at 57.5 µM. 360,000 compounds, 4.7% hits. THP-1 LPS/ATP IL-1B secretion, AlphaLISA, 16 h; hits give low values; in the data active = activity change below about -50%; inconclusive = mostly about -30% to -49%
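Secreted IL-1B measured by AlphaLISA bead assay after 16 h compound exposure of THP-1 cells; compounds (final up to 57.5 uM) added 1 h before LPS (250 ng/mL) and ATP (1.25 mM) stimulation; lower signal means less secretion.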
S-ASM inh: inhibitors of human secretory acid sphingomyelinase; 340,000 compounds, 0.006% hits; P17405; placental ASM, HMU-PC fluorogenic substrate, 60 min; Potency, µM (doses to about 57.5 µM), actives largely listed as inhibitors
Target sequence (P17405 47-631 limits assumed): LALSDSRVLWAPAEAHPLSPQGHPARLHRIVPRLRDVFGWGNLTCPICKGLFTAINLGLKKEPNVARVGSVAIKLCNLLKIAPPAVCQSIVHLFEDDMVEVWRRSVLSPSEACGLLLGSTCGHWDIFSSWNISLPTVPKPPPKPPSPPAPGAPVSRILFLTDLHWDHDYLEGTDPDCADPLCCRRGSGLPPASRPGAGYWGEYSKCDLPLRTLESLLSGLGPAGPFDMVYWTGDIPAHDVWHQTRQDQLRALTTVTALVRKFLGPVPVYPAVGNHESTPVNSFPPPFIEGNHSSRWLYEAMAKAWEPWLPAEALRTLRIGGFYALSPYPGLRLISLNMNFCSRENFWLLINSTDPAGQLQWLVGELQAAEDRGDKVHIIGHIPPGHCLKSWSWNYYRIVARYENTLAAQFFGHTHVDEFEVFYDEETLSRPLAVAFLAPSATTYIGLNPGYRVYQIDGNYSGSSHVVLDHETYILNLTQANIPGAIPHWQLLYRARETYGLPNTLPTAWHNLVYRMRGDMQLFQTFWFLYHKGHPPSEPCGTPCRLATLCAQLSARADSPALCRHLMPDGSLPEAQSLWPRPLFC
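qHTS format. ASM enzyme prepared from human placenta hydrolyses the fluorogenic substrate HMU-PC0 (9 uM final) over 60 min at 37 °C after a 10 min compound preincubation.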
HepG2 viability: kills HepG2 cells in TGF-b inhibitor counter-screen; HepG2 CAGA-GFP viability, ATP luminescence, 18 h; Potency, µM (top dose mostly 46.1 µM), hits mostly cytotoxic; 410,000 compounds, 0.76% hits; AID 588856
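CellTiter-Glo luminescence gave cytotoxicity after 18 hours at 37 degrees C. The cells were HepG2 CAGA-GFP in 1% FBS DMEM, stimulated with 500 pg/mL TGF-beta after compound addition. %Activity was normalised to no-cell wells (complete cell-killing) and DMSO (no toxicity), and curves were fitted and classified.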
DT40 TDP1 no CPT: qHTS for Inhibitors of human tyrosyl-DNA phosphodiesterase 1 (TDP1): qHTS in cells in absence of CPT. Potency, µM (top dose mostly 46.2 µM), hits mostly inhibitors. AID 686978, 2013. DT40 Tdp1-/- hTDP1 cells, no CPT, ATP luminescence, 48 h. 420,000 compounds, 15% hits; note: nearly all actives have a fitted effect of over 55% in size
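Chicken DT40 Tdp1-/- cells complemented with human TDP1, screened without camptothecin (DMSO vehicle only), 400 cells/well. Compounds pin-transferred, cells incubated at 37 °C for at least 48 hr. Growth read as ATP-dependent luminescence (CellTiter-Glo, 30 min at RT).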
DT40 TDP1 CPT: DT40-hTDP1 cell growth loss with CPT; chicken DT40 Tdp1-/-;hTDP1 cells + 20 nM CPT, ATP luminescence, 48 h; Potency, µM (series often up to 46.2 µM), hits mostly inhibitors; 420,000 compounds, 12% hits; AID 686979; note: nearly all actives have a fitted effect of over 55% in size
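Chicken DT40 Tdp1-/- cells stably complemented with human TDP1 were seeded at 400 cells/well in medium containing 20 nM camptothecin, exposed to pin-transferred compounds, and grown at 37 °C for at least 48 hr. Viability was read as ATP luminescence.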
TGFb inhibitor: blocks TGF-b signaling. HepG2 CAGA-GFP TGF-b/SMAD3 reporter, GFP fluorescence, 18 h; TGF-beta stimulated, 500 pg/mL final. Potency, µM (titrated, usually from 46.1 µM), usual class: inhibitors. 410,000 compounds, 1.2% hits. AID 588855; note: nearly all actives have a fitted effect of over 65% in size
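Read-out: total well GFP (ex488/em500-530) summed from mean per-cell fluorescence. Cells: HEPG2 CAGA-GFP, 1% FBS DMEM, 18 h at 37 degrees C with 500 pg/mL final TGF-beta. Unstimulated wells served as the full-inhibition control; stimulated DMSO wells = 0%.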
Each line names hits and unclear results; the compound was inactive in the other large screens. Unless noted, calls come from the whole dose curve; as a rule, active = well fitted curve in the direction sought with a large enough effect; inconclusive = small, poorly fitted or top-dose-only effect, or another doubt; inactive = no such curve, though single readings can be large; an effect the other way counts as inactive or inconclusive.

O=C(O)C1Oc2cc3ccccc3cc2O1	none
CCCNC(=O)COc1nc2ccccc2nc1N1CCOCC1	DT40 TDP1 CPT inconclusive
CCOC(=O)c1cc(C)sc1NC(=O)c1ccc(Cl)s1	none
CS(=O)(=O)c1ccc(-c2cccc(NC(=O)COc3ccc(Cl)cc3)c2)nn1	none
COc1ccc(Br)cc1/C=N/NC(=O)c1cc(OC)c(OC)c(OC)c1	DT40 TDP1 no CPT inconclusive, DT40 TDP1 CPT inconclusive
CCCc1ccc(OCc2ccc(C(=O)N3CCN(c4ccccn4)CC3)o2)c(OC)c1	DT40 TDP1 no CPT 21µM, DT40 TDP1 CPT inconclusive, TGFb inhibitor inconclusive
COC(=O)c1cc(S(=O)(=O)Nc2cccc(C)c2C)cn1C	none
Cc1ccc(NS(=O)(=O)c2ccc(C3CCCCC3)cc2)cc1	HepG2 viability 10µM, DT40 TDP1 no CPT inconclusive, DT40 TDP1 CPT inconclusive, TGFb inhibitor 12.6µM
CCOC(=O)c1cc(-c2ccccc2)sc1NC(=O)c1ccc(OC)c(OC)c1	DT40 TDP1 no CPT inconclusive, DT40 TDP1 CPT 13µM
COCCOc1ccc(C(F)(F)F)cc1NC(=O)c1ccc(F)cc1	none
CC(=O)Nc1ccc(NC(=O)C(C)OC(=O)C2(c3ccc(Cl)cc3)CCCC2)cc1 (stereo not drawn)	DT40 TDP1 no CPT inconclusive
COc1cc2c(cc1OC)C(c1cccc(Cl)c1Cl)CC(=O)N2 (stereo not drawn)	none
O=S(=O)(c1ccccc1F)N1CCN(c2nc(-c3cccnc3)nc3ccccc23)CC1	DT40 TDP1 no CPT 21µM, DT40 TDP1 CPT inconclusive
CCOC(=O)C1CCCN(S(=O)(=O)c2ccc3c(c2)CCCN3C(C)=O)C1 (stereo not drawn)	DT40 TDP1 no CPT 18.4µM, DT40 TDP1 CPT inconclusive (no result: IL-1B inflam inh, S-ASM inh)
O=C(Nc1nc2ccc(Oc3ccccc3)cc2s1)c1cc([N+](=O)[O-])ccc1N1CCOCC1	DT40 TDP1 no CPT 13µM, DT40 TDP1 CPT inconclusive, TGFb inhibitor inconclusive
NC(=O)C1CCCN(C(=O)CCCNC(=O)c2ccc(Cl)cc2)C1 (stereo not drawn)	none
COc1ccc(CNc2ncc(-c3ccccc3)n2C)c2ccccc12	DT40 TDP1 no CPT inconclusive, DT40 TDP1 CPT inconclusive, TGFb inhibitor inconclusive
COc1ccc(CNC(=O)C2CCN(S(=O)(=O)c3ccc4c(c3)CC(C)N4C(C)=O)CC2)cc1 (stereo not drawn)	IL-1B inflam inh -76
N#CC1=C(N)C(C#N)(C#N)[C@H](c2ccoc2)[C@H]2CN(Cc3ccccc3)CC=C12	DT40 TDP1 no CPT 5.8µM, DT40 TDP1 CPT 5.8µM, TGFb inhibitor inconclusive
Cc1cc(C)cc(SCc2noc(C(=O)NCCN(C)C)c2C(=O)NCCN(C)C)c1	DT40 TDP1 no CPT 15µM, DT40 TDP1 CPT inconclusive
O=C(Nc1nc2ccccc2n1CCN1CCCCC1)C1CCCCC1	DT40 TDP1 no CPT inconclusive, DT40 TDP1 CPT inconclusive
O=C(COc1ccc(Cl)cc1Cl)NNC(=S)NC(=O)c1ccco1	DT40 TDP1 no CPT inconclusive, DT40 TDP1 CPT inconclusive, TGFb inhibitor inconclusive (no result: IL-1B inflam inh)
Nc1cc(Cl)c(NC2=NCCN2)c(Cl)c1	none (no result: IL-1B inflam inh, S-ASM inh, HepG2 viability, TGFb inhibitor)
COc1ccc(CC(NC(C)=O)C(=O)NC2CCN(C(=O)Nc3ccccc3C)CC2)cc1OC (stereo not drawn)	none
COc1ccc(C(C)(C)C)cc1NC(=O)c1cncc(Br)c1	DT40 TDP1 no CPT 18.4µM, DT40 TDP1 CPT inconclusive, TGFb inhibitor inconclusive
CCOC(=O)C1=C(CSc2nc(-c3ccccc3)ccc2C#N)OC(N)=C(C#N)C1c1ccccc1 (stereo not drawn)	DT40 TDP1 no CPT 2.91µM, DT40 TDP1 CPT 3.66µM, TGFb inhibitor inconclusive
CC(NC(=O)/C=C/c1ccc(Br)cc1)c1ccccc1 (stereo not drawn)	DT40 TDP1 no CPT inconclusive, DT40 TDP1 CPT 16.4µM
c1ccc(-c2csc(Nc3cccnc3)n2)cc1	IL-1B inflam inh inconclusive, DT40 TDP1 no CPT inconclusive
CC(=O)c1cccc(NC(=O)CSc2nc(=O)n(Cc3ccccn3)c3c2CCC3)c1	IL-1B inflam inh inconclusive, DT40 TDP1 no CPT inconclusive
CCOc1ccc(/C=C2\SC(=S)N(CC(=O)Nc3ccccn3)C2=O)cc1	DT40 TDP1 CPT inconclusive
Cc1ccc(S(=O)(=O)N2CCC(C(=O)NCc3ccccc3CN3CCCC3)CC2)cc1C	DT40 TDP1 no CPT inconclusive, DT40 TDP1 CPT inconclusive
CC(=O)OC[C@H]1O[C@@H](Sc2cccc3cccnc23)[C@H](OC(C)=O)[C@@H](OC(C)=O)[C@H]1OC(C)=O	DT40 TDP1 CPT 18.4µM, TGFb inhibitor inconclusive (no result: S-ASM inh)
O=C(COc1ccccc1-c1ccccc1)N/N=C/c1cccnc1	DT40 TDP1 no CPT 13µM, DT40 TDP1 CPT 15µM
